Screening results: PubChem, National Center for Advancing Translational Sciences (NCATS)
A selection: hits, their analogues and other compounds. The true share with any hit is near 8%.
HCMV inh = qHTS Assay for inhibitors of the human cytomegalovirus (HCMV) | activity change, negative = inhibition, % at 57.5 µM | HFF cells, HCMV-luciferase reporter, 72 h; hits give low values | 4.5% of 410,000 active | AID 1259415, 2018; in the data active = activity change below about -60%; inconclusive = no clear call, values can overlap the other calls; inactive = above about -39%
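After 16 h attachment at 37C, HFF cells received test compound and HCMV-luciferase (1 PFU/cell); reporter luminescence read 72 h later, data normalized against buffer-only and known inhibitor Salinomycin.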
HCV inh = qHTS Assay for Inhibitors of Hepatitis C Virus (HCV); Huh7.5.1 HCVcc-Cre infection, luciferase reporter, 44 h; 3.4% of 340,000 active; AID 651820, 2012; Potency, µM (doses to about 41.8 µM), hits mostly inhibitors; active = well fitted inhibition curve with a large enough effect; inconclusive = small, poorly fitted or top-dose-only effect, or another doubt; inactive = no such curve, though single readings can be large or run the other way
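Cells seeded at 1,000/well and cultured 4 h, then compounds added followed by HCVcc-Cre virus (~0.5 moi). After 44 h further culture, luciferase substrate was added, plates held 15 min at room temperature, and luminescence read for 15 sec.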
Marburg entry inh = qHTS for inhibitors of binding or entry into cells for Marburg Virus; Marburg virus pseudotyped entry inhibition, cell reporter; Potency, µM (titrated, usually from 37.8 µM), usual class: inhibitors; 1.8% of 300,000 active; calls by dose curve; tested in HEK293 cells
LASV entry inh = qHTS for Inhibitors of binding or entry into cells for Lassa Virus; Lassa virus pseudotype entry inhibition, cell reporter; Potency, µM (doses to about 37.9 µM), actives largely listed as inhibitors; 1.2% of 300,000 active; AID 540256, 2011; calls by dose curve; tested in HEK293 cells; also: nearly all actives have a fitted effect of over 50% in size
SARS PLP yeast = qHTS of Yeast-based Assay for SARS-CoV PLP; AID 485353, 2010; Potency, µM (series often up to 32.9 µM), hits mostly activators; S. cerevisiae expressing SARS-CoV PLpro, growth rescue; 0.19% of 330,000 active; calls by dose curve; also: nearly all actives have a fitted effect of over 55% in size
FMDV antiviral = High Throughput Screening for Foot and Mouth Disease Virus Antivirals. FMDV antiviral cell-based qHTS. Potency, µM (top dose mostly 57.9 µM), usual class: inhibitors. 1.2% of 410,000 active. AID 1159524, 2015; calls by dose curve; tested in HEK293T cells; also: read-out not given here; nearly all actives have a fitted effect of over 45% in size
Numbers stand for hits; - = inactive; ? = inconclusive; . = not tested or not shown; [ ] = remark or other dose.

SMILES	HCMV inh	HCV inh	Marburg entry inh	LASV entry inh	SARS PLP yeast	FMDV antiviral
CN(CC(=O)Nc1ccc(S(=O)(=O)N2CCCC2)cc1)Cc1c(F)cccc1Cl	-70.2	?	5.01µM	?	-	?
COc1ccc(/C=C2\SC(=S)N(CCC(=O)N3CCOCC3)C2=O)cc1	-	-	-	-	-	-
CCCNC[C@H](O)COc1ccccc1C(=O)CCc1ccccc1	.	.	7.08µM	.	.	.
CN(C)CCn1c(C(=O)O)cc2ccccc21	-	-	?	-	-	-
O=C(COC(=O)c1ccccc1C(=O)N1CCN(c2ccc(F)cc2)CC1)NCc1ccccc1	-	-	?	?	-	25.1µM
COC(=O)c1ccccc1CON1C(=O)C(C)(C)N(OCc2ccccc2C(=O)OC)C(=O)C1(C)C	-	14µM	-	-	-	-
CCc1ccccc1N(C)S(=O)(=O)c1cc(-c2cc(C)no2)ccc1OC	-	14µM	.	.	-	-
CN(CCOc1ccc(Cl)cc1)C(=O)c1ccccc1SCC(=O)N1CCCC1	?	10µM	.	.	-	?
O=C(Nc1ncccc1O)c1cc2ccccc2o1	-	-	?	1.3µM	-	?
CSc1ccc(/C=C/C(=O)c2ccc(NC(C)=O)cc2)cc1	-	-	-	-	-	-
COc1cc2c(ccc3cc(OC)c(OC)c(O)c32)cc1O	-105	?	.	.	-	-
Cc1ccc(Cl)cc1N1CCN(CCCNC(=O)c2nnc(Cc3cccc(Cl)c3)o2)CC1	-101.8	.	?	?	.	?
Cc1ccc(-n2ccn(CC(=O)NCCc3ccccc3)c(=O)c2=O)cc1C	?	-	.	-	-	-
Cc1ccc(Nc2nccc(N(C)c3ccc4c(C)n(C)nc4c3)n2)cc1S(N)(=O)=O	-83.8	.	.	.	.	.
CCn1cc(C(=O)O)c(=O)c2cc(F)c(N3CCN(C(=O)Nc4ccccc4)CC3)cc21	-84	-	-	-	-	-
COc1ccc(C(=O)NC(C)c2nnc(SCC(=O)NC3CCCC3)n2C)cc1 (stereo unspecified)	-	-	-	?	-	-
CCN1CCCC1CN(Cc1cc2ccc(C)cc2[nH]c1=O)C(=S)Nc1ccc(OC)cc1 (stereo unspecified)	?	-	-	?	-	-
Cc1cnc(-n2ncc(C(=O)NCC(C)(C)N3CCOCC3)c2C(C)C)nc1-c1ccc(F)cc1	.	.	.	.	.	-
COc1ccc(OC)c(CNC(=O)CCCn2ccc3cc(S(=O)(=O)N4CCCC4)ccc32)c1	-	10µM	.	-	-	?
O=C(Nc1ccc(Br)cc1)C1CCN(S(=O)(=O)c2cccc3nsnc23)CC1	-	.	-	?	.	-
O=C1C=C(c2ccccc2)C[C@H](c2cccs2)[C@H]1n1nnc([N+](=O)[O-])n1	?	?	2µM	?	-	-
CCCC[n+]1ccn(C2=C([O-])c3ccccc3C(=O)/C2=N\S(=O)(=O)c2ccc(Cl)cc2)c1	-72.6	?	.	.	-	-
CCCN1C(=O)COc2ccc(-c3n[nH]c(=O)c4ccccc34)cc21	-102	-	10µM	-	-	?
O=C(NCc1ccc(F)cc1)C1CCC(CNS(=O)(=O)c2cccs2)CC1 (stereo unspecified)	-	-	-	-	-	-
CCc1cccc(NC(=O)CSc2nc3ccccc3nc2N2CCCCC2)c1	-79.8	.	?	?	.	-
SMILES	HCMV inh	HCV inh	Marburg entry inh	LASV entry inh	SARS PLP yeast	FMDV antiviral
COc1cccc(C(=O)Nc2ccc3ccccc3c2)c1	-	?	?	?	-	-
CCOc1ccccc1CNCc1cccn1-c1nnc(N2CCN(c3ccccc3)CC2)s1	-98	.	.	?	.	?
COC(=O)c1c(C)oc2ccc(N(C(=O)c3ccncc3)S(=O)(=O)c3cc(C)c(C)cc3C)cc12	-60.1	.	?	?	.	-
COc1cc(SSc2cc(OC)cc([N+](=O)[O-])c2N)c(N)c([N+](=O)[O-])c1	-98.2	-	.	.	-	?
Cc1ccc(C2=NN(C(=O)CCl)C(c3cccs3)C2)o1 (stereo unspecified)	-100	?	?	?	-	14µM
Cc1nn(C)cc1CN(C)C(=O)c1nn2c(c1Br)NC(c1cccs1)CC2C(F)(F)F (stereo unspecified)	-	-	?	-	-	-
N#Cc1ccccc1OCC(=O)Nc1cccc(S(=O)(=O)N2CCCC2)c1	-	?	.	.	-	-
COc1ccc(Nc2nc(-c3cccc(OC)c3O)nc3ccccc23)cc1	?	5.62µM	.	.	-	-
OCCN1CCN(C(c2ccc(Cl)cc2Cl)c2sc3nc(-c4ccco4)nn3c2O)CC1 (stereo unspecified)	-	.	.	-	.	-
CC(=O)N1C[C@H]2CON(C)[C@H]2C[C@H]1c1cccc(-c2ccccc2C)c1	-	-	.	.	.	-
CCCCCCN1C[C@@H](n2cc(COC(=O)c3ccccc3)nn2)[C@H](O)C[C@@H]1c1ccc(OC)cc1	-	.	.	.	.	?
COc1ccc(NS(=O)(=O)c2cc(NC(=O)c3cnc(C)cn3)ccc2N2CCCCC2)cc1	-73.8	?	?	?	-	-
CC(C)N1CCC1(C)C(=O)Nc1cccc2ccccc12 (stereo unspecified)	-	.	.	.	.	22.4µM
COc1ccc(C(CCN(Cc2ccc(OC)c(OC)c2)C(C)=O)c2ccccc2)cc1 (stereo unspecified)	-	-	-	.	-	?
COCCCNC(=O)c1ccc(-n2c(-c3ccccc3)cc3c2CCC(C)C3)cc1 (stereo unspecified)	?	.	.	?	.	-
CC(C)n1ncc2c(C(=O)NCc3cccnc3)cc(C3CC3)nc21	-	7.94µM	.	.	-	-
CN1CCN(C(=O)CCCN2C(=O)/C(=C/c3cccc(Br)c3)SC2=S)CC1	-84.5	6.31µM	10µM	?	-	-
O=C(Nc1ccc(S(=O)(=O)NCc2ccco2)cc1)c1cccc(F)c1	-	-	-	-	-	-
COc1cccc(-n2ccnc2SCC(=O)Nc2ccc(Cl)c(Cl)c2)c1	-61.1	.	.	-	.	-
O=C(CN1CCN(S(=O)(=O)c2ccc(F)cc2)CC1)Nc1ccc(Cl)c(C(F)(F)F)c1	-	?	?	11.2µM	-	28.2µM
O=C(NC1CCSc2ccccc21)c1ccccc1Br (stereo unspecified)	-	-	.	.	-	-
COc1ccc(-c2noc(N3CCC(C(=O)N4CCN(c5ccccc5F)CC4)CC3)n2)cc1	-	.	.	-	.	11.2µM
COc1cc(/C=N/Nc2ccc(C(=O)O)cc2)ccc1O	-	-	?	?	-	?
Cc1ccc(NS(=O)(=O)c2ccc3c(c2)CC(=O)N3)cc1F	-62	-	-	-	-	-
O=C(NCCCSc1ccccc1)c1cc(Cl)ccc1O	-84	?	.	.	-	-
COCCCCC(=NOCCN)c1ccc(C(F)(F)F)cc1	.	.	?	.	.	-
Cc1ccc(CCNc2ncnc(Cl)c2N)cc1	-84	1µM	?	-	.	-
COc1ccc(-c2nc(NC(=O)c3cc(C(C)(C)C)nn3C)sc2C)cc1	.	5.62µM	9.2µM	?	-	28.2µM
